Consider 40 compounds from PubChem BioAssay (NCI).

This is part of a sample that, as a whole, favours compounds with a hit. Of some 79,000 tested, about 15% had one in any assay. Unmarked numbers belong to inactive results. Active and inactive are the calls of the source. No stated cut-off is given here; in the data, active means growth inhibition above about 70%; inactive means the rest.

This test in a line: NCI Yeast Anticancer Drug Screen. Data for the bub3 strain (AID 167). To be noted: S. cerevisiae bub3 mutant strain, at 50.0 µM (retest, dose inferred, filed as 5.0), hits give high values. In a few lines:
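Readout: yeast growth inhibition, expressed relative to vehicle-only wells. The test organism is a mutant strain from a panel with lesions in DNA repair or checkpoint genes.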
In the case of `CCOC(=O)CNC(=O)C1C2c3ccccc3C(c3ccccc32)C1C(=O)O` (stereo not given), the growth inhibition is 45%. On to `O=[N+]([O-])c1ccc(NP(=S)(Nc2ccc([N+](=O)[O-])cc2)c2ccccc2)cc1`, for which the growth inhibition was 90% (active).

In the case of `O=P(c1ccccc1)(c1ccccc1)c1ccccc1.[Cl][Sn]([c]1ccccc1)([c]1ccccc1)[c]1ccccc1`, the growth inhibition was 98% (active).

`CC(C)(C)OOC(=O)/C=C\C(=O)OOC(C)(C)C`: the growth inhibition is 0%. In the case of `Cc1cc2c(cc1O)C(C)(C)CCC2(C)C` it was 83% (active). With `N#CC(C#N)=Cc1ccc(Cl)o1` the figure was 35%. In the case of `COc1c(Br)cc(/C=C/[N+](=O)[O-])cc1Br`, the growth inhibition was 97% (active). Turning to `[O]=[Sb]([OH])([OH])[c]1ccc(NC2OC(CO)C(O)C(O)C2O)cc1` (stereo not given), the growth inhibition is -1%. With `NC(=S)C1=C(N)Oc2c(c(=O)oc3ccccc23)C1c1ccc(Br)cc1` (stereo not given) the figure was 90% (active); with `COS(=O)(=O)c1ccccc1`, 39%. For `O=[N+]([O-])c1cc[n+]([O-])c2ccccc12`, the growth inhibition was 99% (active). With `O=C(c1ccccc1)c1c(CC(O)c2cccnc2)n(C(=O)c2ccccc2)c2ccccc12` (stereo not given) the figure was 97% (active); with `Nc1nc2ncnc(N)c2nc1-c1ccc(N(CCCl)CCCl)cc1`, 40%; with `O=C1c2ccccc2CCC1Br` (stereo not given), 99% (active). As to `CC1CCCC[N-]1.CC1CCCC[N-]1.N#C[S-].N#C[S-].[Cd]` (stereo not given), the growth inhibition is 26%. Regarding `CCOP(=O)(OCC)/C(C#N)=C/c1ccc(Br)cc1`, the growth inhibition was 97% (active). With `CN(CCCl)Cc1ccc(OCc2ccccc2)c(OCc2ccccc2)c1` the figure was 99% (active). For `O=C(O)c1cccc2cccc(C(=O)O)c12.[Hg]`, the growth inhibition is 99% (active). As to `S=c1[nH]c2ccccc2s1.[Pb]`, the growth inhibition was -7%. With `COc1ccc([As](O[As](c2ccc(OC)cc2)c2ccc(OC)cc2)c2ccc(OC)cc2)cc1` the figure was 99% (active). In the case of `CC1=C/C(=C2/N=C(N(C)C)SS2)C(C)=N1` it was 66%; in that of `CN1C2CCC1c1c([nH]c3ccccc13)C2` (stereo not given), -1%; in that of `C[CH2][Sn]([Br])([CH2]C)[c]1ccccc1CN(C)C`, 78% (active).

As for `O=C(CCl)Nc1ccc(Cl)cc1`, the growth inhibition is 40%.

For `ClC1CCCCC1[Se](Cl)(Cl)C1CCCCC1Cl` (stereo not given), the growth inhibition is 99% (active).

Take `Cc1cc(C(C)(C)c2ccc(O)c(C)c2)ccc1O`: the growth inhibition was 99% (active). In the case of `O=[N+]([O-])O.[In]` it was 58%; in that of `[pH]1p2[pH]p3p1p3[pH]2.c1cc[c]([Ge]([c]2ccccc2)[c]2ccccc2)cc1.c1cc[c]([Ge]([c]2ccccc2)[c]2ccccc2)cc1.c1cc[c]([Ge]([c]2ccccc2)[c]2ccccc2)cc1`, 66%; in that of `C1=CC2CCC[N-]C2N1.C1=CC2CCC[N-]C2N1.[I][Pt+2][I]` (stereo not given), 99% (active). In the case of `O=[N+]([O-])/C=C/c1cccc(F)c1` it was 98% (active); in that of `O=[N+]([O-])c1ccc(CS(=O)(=O)C(Cl)(Cl)Cl)o1`, 98% (active); in that of `CC(=O)[O][Hg][c]1ccc(N)[c]([Hg][O]C(C)=O)c1`, 99% (active). In the case of `CNP(=O)(Oc1cc(Cl)c(Cl)cc1Cl)N1CCN(c2ccccc2)CC1` (stereo not given) it was 86% (active); in that of `Cc1ccc2c(c1)N(CCN(CCCl)CCCl)c1c(ccc3ccccc13)S2`, 82% (active); in that of `CC1(C(=O)O)CCCC2(C)c3cc(O)ccc3CCC12` (stereo not given), 87% (active).

For the compound `C#CC(O)(CC)CC`, the growth inhibition was 2%. Regarding `CC1CC[N-]C(C)C1.CN(C)C=O.[Cl][Pt][Cl]` (stereo not given), the growth inhibition was 100% (active). With `CN1CCN(c2ccc3nc(-c4ccc5nc(-c6ccc(N(C)CCCl)cc6)[nH]c5c4)[nH]c3c2)CC1` the figure was 99% (active); with `CC(=O)NNc1ccccc1`, 89% (active); with `CC(C)[S-].CC(C)[S-].[Pt+2].c1ccc([PH+](c2ccccc2)c2ccccc2)cc1.c1ccc([PH+](c2ccccc2)c2ccccc2)cc1`, 97% (active).
